Measured values as given in article PMC7862700, “An all-to-all approach to the identification of sequence-specific readers for epigenetic DNA modifications on cytosine”.

Legend:
Assay in all cases: DAPPL (digital affinity profiling via proximity ligation, sequencing); 10 mM Tris-HCl pH 7.5, 50 mM NaCl, 1 mM DTT, 4% glycerol, room temperature, 30 min; GST-TFs on glutathione beads, 16-mer random dsDNA library, 0.1% formaldehyde crosslink after washing; high values mean tight binding
[1] = biological target: T1, FLI1 (Homo sapiens, UniProt Q01543 1-452); conditions: protein: recombinant; tags: N-terminal GST; dsDNA, one strand shown
T1 sequence: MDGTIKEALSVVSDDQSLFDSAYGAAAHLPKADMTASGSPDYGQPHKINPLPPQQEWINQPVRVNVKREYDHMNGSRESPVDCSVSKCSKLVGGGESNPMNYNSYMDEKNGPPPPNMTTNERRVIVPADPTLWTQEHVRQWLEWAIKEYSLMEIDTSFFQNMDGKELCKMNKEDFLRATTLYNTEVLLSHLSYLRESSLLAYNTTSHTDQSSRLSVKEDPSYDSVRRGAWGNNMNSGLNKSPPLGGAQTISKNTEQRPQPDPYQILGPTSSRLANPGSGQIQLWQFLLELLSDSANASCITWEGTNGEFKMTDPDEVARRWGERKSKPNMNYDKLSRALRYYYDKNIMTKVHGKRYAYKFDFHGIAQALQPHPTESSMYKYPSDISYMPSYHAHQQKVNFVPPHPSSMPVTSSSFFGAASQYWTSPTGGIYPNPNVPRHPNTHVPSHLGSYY
In short: (§1)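 Pools were built from human transcription factors expressed in yeast as GST fusions, captured on glutathione beads and DNA-barcoded, along with a tag-only sample. Incubation with 200 nmole of a 16-mer random double-stranded DNA library lasted 30 min at room temperature in Tris/NaCl/DTT/glycerol buffer, and was followed by washing, 0.1% formaldehyde crosslinking, proximity ligation, PCR amplification and Illumina NextSeq500 sequencing. Binding signal is the quotient of each hexamer's read frequency for a factor and its frequency for the tag-only sample.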

[2] = biological target: T2, ELK1 (Homo sapiens, UniProt P19419 1-428); conditions: protein: recombinant; tags: N-terminal GST; dsDNA, one strand shown
T2 sequence: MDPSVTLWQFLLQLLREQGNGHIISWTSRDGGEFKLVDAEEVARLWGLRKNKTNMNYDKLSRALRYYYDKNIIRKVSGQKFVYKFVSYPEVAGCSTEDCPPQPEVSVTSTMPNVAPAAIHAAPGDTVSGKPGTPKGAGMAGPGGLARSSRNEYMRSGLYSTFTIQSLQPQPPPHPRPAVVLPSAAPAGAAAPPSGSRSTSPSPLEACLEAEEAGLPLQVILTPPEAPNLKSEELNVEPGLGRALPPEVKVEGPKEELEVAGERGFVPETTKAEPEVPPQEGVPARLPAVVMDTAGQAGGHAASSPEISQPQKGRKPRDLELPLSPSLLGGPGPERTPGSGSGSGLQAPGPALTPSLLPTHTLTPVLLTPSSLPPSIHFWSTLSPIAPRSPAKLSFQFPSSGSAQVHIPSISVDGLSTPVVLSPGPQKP
In short: as §1

[3] = biological target: T3, GABPA (Homo sapiens, UniProt Q06546 1-454); conditions: protein: recombinant; tags: N-terminal GST; dsDNA, one strand shown
T3 sequence: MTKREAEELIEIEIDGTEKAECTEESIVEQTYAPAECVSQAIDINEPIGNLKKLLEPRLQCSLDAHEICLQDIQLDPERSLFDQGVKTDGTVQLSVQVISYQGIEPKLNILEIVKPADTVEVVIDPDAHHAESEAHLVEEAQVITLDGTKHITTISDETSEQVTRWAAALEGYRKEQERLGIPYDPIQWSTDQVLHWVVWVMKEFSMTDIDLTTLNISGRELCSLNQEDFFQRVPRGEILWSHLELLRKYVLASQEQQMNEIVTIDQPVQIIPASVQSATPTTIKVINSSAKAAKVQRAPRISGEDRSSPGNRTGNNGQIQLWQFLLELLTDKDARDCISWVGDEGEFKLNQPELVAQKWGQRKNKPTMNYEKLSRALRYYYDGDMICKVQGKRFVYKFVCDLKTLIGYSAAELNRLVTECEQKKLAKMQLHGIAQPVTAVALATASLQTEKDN
In short: as §1

[4] = biological target: T4, ERG (Homo sapiens, UniProt P11308 1-479); conditions: protein: recombinant; tags: N-terminal GST; dsDNA, one strand shown
T4 sequence: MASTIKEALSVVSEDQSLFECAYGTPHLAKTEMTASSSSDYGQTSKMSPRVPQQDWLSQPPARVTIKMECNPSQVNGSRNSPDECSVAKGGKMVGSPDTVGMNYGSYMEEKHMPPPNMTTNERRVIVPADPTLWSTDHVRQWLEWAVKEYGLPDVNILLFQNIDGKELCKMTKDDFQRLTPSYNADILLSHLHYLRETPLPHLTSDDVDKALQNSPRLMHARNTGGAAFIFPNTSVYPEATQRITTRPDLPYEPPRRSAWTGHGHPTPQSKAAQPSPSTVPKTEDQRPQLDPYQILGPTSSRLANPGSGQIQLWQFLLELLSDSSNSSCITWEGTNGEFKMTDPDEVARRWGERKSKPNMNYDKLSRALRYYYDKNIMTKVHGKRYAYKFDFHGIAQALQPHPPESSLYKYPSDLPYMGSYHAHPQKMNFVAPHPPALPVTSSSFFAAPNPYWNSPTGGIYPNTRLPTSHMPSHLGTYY
In short: as §1

[5] = biological target: ELF1 (Homo sapiens, UniProt P32519 1-619); conditions: protein: recombinant; tags: N-terminal GST; dsDNA, one strand shown
Chain of ELF1 (P32519 whole entry): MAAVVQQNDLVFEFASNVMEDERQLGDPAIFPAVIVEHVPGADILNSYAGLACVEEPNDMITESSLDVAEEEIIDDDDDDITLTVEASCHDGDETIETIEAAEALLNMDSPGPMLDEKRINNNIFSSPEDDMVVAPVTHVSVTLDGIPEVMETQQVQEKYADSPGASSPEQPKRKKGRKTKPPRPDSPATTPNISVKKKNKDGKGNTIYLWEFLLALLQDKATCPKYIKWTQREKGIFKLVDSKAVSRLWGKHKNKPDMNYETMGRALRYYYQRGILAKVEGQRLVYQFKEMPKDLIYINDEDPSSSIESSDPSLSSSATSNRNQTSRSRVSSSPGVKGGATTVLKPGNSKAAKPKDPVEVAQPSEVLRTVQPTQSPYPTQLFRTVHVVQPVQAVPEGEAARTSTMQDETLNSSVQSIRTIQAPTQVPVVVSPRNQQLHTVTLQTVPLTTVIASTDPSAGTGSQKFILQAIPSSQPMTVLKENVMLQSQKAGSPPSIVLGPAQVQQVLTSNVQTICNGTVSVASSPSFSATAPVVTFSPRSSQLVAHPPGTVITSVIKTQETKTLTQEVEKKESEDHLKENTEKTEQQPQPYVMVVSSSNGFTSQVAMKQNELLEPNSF
In short: as §1

[6] = biological target: T5, EHF (Homo sapiens, UniProt Q9NZC4 1-300); conditions: protein: recombinant; tags: N-terminal GST; dsDNA, one strand shown
T5 sequence: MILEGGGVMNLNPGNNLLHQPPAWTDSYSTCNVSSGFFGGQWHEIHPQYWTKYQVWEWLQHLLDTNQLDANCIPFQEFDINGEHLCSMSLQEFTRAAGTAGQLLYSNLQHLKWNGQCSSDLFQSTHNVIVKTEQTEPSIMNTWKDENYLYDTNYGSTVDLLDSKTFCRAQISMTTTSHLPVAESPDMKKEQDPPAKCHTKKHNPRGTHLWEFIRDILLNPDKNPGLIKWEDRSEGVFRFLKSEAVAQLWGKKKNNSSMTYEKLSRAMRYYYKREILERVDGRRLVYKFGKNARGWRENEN
In short: as §1

[7] = biological target: SPI1 (Homo sapiens, UniProt P17947 1-270); conditions: protein: recombinant; tags: N-terminal GST; dsDNA, one strand shown
In short: as §1

[8] = biological target: SPIB (Homo sapiens, UniProt Q01892 1-262); conditions: protein: recombinant; tags: N-terminal GST; dsDNA, one strand shown
Chain of SPIB (Q01892 whole entry): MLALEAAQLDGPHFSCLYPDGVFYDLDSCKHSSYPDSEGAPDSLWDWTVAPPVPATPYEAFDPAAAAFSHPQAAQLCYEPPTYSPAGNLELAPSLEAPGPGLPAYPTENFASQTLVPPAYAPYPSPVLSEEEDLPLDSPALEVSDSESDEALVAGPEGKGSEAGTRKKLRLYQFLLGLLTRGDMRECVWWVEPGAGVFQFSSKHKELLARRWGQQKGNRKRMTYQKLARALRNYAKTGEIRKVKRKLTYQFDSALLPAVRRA
In short: as §1

[9] = biological target: T6, ELK3 (Homo sapiens, UniProt P41970 1-407); conditions: protein: recombinant; tags: N-terminal GST; dsDNA, one strand shown
T6 sequence: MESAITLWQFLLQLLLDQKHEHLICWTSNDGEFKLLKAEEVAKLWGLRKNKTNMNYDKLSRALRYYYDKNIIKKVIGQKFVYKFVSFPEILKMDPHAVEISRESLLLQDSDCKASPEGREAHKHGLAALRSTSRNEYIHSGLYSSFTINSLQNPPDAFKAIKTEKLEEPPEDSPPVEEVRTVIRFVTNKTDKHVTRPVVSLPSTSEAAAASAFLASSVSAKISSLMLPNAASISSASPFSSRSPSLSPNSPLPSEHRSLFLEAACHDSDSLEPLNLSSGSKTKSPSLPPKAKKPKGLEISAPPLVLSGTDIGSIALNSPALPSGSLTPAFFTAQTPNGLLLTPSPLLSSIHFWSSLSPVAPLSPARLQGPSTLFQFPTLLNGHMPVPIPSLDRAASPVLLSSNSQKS
In short: as §1

[10] = biological target: T7, FEV (Homo sapiens, UniProt Q99581 1-238); conditions: protein: recombinant; tags: N-terminal GST; dsDNA, one strand shown
T7 sequence: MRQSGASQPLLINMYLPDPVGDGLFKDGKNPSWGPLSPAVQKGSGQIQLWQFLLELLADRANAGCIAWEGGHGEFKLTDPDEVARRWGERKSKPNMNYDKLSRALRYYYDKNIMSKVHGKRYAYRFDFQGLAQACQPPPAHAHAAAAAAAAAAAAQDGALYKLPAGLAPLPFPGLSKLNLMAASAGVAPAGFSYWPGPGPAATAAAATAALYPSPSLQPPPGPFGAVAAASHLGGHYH
In short: as §1

[11] = biological target: ETV5 (Homo sapiens, UniProt P41161 1-510); conditions: protein: recombinant; tags: N-terminal GST; dsDNA, one strand shown
Chain of ETV5 (P41161 whole entry): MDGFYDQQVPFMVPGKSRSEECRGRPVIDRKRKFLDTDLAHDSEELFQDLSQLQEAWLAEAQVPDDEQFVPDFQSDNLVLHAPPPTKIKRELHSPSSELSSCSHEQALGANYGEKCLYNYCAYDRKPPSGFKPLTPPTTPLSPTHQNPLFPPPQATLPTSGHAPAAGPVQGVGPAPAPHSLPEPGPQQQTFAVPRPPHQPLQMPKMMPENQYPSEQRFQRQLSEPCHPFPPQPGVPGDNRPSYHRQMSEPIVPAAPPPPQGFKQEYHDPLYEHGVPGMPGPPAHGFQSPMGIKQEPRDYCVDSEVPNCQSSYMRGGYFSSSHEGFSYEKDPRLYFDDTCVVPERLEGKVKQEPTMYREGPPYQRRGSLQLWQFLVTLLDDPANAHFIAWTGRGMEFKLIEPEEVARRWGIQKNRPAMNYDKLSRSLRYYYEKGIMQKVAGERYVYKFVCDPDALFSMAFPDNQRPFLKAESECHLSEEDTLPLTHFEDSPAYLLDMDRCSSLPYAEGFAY
In short: as §1

[12] = biological target: HSF1 (Homo sapiens, UniProt Q00613 1-529); conditions: protein: recombinant; tags: N-terminal GST; chain copies: 3; dsDNA, one strand shown
Chain of HSF1 (Q00613 whole entry): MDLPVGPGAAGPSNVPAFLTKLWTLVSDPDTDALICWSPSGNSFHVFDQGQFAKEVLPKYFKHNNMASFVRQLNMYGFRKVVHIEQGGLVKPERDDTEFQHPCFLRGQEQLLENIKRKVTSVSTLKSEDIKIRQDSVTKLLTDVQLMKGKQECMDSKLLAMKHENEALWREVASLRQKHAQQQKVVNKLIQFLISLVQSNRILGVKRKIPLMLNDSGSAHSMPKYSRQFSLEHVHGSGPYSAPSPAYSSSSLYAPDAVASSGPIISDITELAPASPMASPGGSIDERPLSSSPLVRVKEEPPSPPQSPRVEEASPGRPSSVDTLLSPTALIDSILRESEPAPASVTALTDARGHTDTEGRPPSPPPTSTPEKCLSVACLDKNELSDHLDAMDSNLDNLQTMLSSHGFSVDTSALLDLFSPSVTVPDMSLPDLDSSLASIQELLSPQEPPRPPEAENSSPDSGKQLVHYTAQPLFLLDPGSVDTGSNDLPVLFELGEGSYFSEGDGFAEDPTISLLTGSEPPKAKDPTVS
In short: as §1

[13] = biological target: T8, SPIC (Homo sapiens, UniProt Q8N5J4 1-248); conditions: protein: recombinant; tags: N-terminal GST; dsDNA, one strand shown
T8 sequence: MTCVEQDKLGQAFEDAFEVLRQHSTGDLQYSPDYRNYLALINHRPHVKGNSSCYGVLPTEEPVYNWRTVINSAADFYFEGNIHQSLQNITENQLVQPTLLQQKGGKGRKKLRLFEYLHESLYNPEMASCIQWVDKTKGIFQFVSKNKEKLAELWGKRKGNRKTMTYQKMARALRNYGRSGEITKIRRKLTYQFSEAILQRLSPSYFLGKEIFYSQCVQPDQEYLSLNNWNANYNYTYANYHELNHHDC
In short: as §1

[14] = biological target: ELF4 (Homo sapiens, UniProt Q99607 1-663); conditions: protein: recombinant; tags: N-terminal GST; dsDNA, one strand shown
Chain of ELF4 (Q99607 whole entry): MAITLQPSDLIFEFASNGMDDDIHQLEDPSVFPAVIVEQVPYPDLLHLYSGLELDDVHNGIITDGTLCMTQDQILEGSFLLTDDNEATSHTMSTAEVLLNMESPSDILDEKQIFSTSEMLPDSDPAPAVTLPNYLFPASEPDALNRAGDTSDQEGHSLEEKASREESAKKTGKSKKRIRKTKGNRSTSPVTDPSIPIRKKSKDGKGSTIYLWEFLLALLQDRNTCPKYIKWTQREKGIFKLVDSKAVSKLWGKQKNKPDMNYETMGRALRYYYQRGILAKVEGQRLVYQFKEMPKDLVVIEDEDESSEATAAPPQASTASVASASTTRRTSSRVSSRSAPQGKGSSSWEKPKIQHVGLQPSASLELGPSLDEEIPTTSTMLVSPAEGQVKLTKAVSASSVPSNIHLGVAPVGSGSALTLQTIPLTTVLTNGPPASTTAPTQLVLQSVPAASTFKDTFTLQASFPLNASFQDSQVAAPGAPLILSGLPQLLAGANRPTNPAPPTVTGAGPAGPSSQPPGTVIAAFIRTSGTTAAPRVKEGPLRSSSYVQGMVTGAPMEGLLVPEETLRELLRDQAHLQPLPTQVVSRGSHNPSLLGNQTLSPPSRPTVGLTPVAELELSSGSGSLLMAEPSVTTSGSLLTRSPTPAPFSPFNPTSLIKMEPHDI
In short: as §1

[15] = biological target: T9, ELK4 (Homo sapiens, UniProt P28324-2 1-405); conditions: protein: recombinant; tags: N-terminal GST; dsDNA, one strand shown
T9 sequence: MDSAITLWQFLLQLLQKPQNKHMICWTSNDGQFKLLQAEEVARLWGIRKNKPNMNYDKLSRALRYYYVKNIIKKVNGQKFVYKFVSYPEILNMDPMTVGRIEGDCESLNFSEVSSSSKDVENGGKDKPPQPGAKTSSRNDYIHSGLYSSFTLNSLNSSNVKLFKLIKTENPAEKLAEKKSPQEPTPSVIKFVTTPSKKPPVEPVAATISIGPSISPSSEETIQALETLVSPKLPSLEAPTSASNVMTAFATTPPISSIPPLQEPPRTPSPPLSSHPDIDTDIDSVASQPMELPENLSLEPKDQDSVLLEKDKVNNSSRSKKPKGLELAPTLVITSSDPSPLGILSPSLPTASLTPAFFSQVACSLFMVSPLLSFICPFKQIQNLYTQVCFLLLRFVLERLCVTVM
In short: as §1

[16] = biological target: T10, ETV2 (Homo sapiens, UniProt O00321 1-342); conditions: protein: recombinant; tags: N-terminal GST; dsDNA, one strand shown
T10 sequence: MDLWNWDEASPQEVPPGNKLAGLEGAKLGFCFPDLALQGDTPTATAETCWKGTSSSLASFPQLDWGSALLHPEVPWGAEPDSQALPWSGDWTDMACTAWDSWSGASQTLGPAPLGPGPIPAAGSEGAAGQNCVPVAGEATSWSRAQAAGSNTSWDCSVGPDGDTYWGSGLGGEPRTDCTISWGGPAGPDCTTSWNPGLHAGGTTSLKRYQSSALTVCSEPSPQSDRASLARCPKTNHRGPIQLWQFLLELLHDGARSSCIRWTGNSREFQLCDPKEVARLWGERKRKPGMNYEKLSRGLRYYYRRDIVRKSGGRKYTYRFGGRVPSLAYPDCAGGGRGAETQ
In short: as §1

[17] = biological target: T11, ELF3 (Homo sapiens, UniProt P78545 1-371); conditions: protein: recombinant; tags: N-terminal GST; dsDNA, one strand shown
T11 sequence: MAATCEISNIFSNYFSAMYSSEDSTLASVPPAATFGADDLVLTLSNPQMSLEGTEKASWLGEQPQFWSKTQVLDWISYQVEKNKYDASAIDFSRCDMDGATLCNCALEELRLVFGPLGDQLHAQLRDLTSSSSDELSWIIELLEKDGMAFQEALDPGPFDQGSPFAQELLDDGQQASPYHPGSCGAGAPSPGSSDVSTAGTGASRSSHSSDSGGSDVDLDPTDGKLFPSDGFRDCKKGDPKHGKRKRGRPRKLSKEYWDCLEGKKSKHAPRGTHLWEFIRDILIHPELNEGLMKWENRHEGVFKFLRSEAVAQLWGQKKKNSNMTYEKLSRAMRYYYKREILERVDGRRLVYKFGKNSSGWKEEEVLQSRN
In short: as §1

[18] = biological target: CRX (Homo sapiens, UniProt O43186 1-299); conditions: protein: recombinant; tags: N-terminal GST; dsDNA, one strand shown
Chain of CRX (O43186 whole entry): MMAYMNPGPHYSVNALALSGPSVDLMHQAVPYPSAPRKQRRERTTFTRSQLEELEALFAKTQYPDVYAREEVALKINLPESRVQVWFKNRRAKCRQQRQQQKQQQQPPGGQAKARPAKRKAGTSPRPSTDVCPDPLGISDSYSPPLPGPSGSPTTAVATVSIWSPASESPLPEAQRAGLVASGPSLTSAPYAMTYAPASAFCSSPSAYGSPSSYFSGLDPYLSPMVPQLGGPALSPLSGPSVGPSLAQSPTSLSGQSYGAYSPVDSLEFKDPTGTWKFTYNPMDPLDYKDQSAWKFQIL
In short: as §1

[19] = biological target: ETV1 (Homo sapiens, UniProt P50549 1-477); conditions: protein: recombinant; tags: N-terminal GST; dsDNA, one strand shown
Chain of ETV1 (P50549 whole entry): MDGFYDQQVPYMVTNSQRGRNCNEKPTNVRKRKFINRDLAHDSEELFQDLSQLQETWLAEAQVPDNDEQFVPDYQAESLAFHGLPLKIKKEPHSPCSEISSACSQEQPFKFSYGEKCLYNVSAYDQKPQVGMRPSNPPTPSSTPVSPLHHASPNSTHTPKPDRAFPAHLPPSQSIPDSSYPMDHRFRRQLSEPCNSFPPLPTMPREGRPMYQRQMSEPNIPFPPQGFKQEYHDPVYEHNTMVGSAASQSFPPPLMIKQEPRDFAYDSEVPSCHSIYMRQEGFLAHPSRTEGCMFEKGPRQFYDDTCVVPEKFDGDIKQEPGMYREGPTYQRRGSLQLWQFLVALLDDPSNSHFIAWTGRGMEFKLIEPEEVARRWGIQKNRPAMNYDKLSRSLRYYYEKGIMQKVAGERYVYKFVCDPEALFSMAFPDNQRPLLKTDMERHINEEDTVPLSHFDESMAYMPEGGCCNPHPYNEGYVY
In short: as §1

Sequence: ACCGAC
- binding signal [1]: 1.41 fold enrichment (6-mer frequency, TF over GST control)
- binding signal [2]: 1.29 fold enrichment (6-mer frequency, TF over GST control)
- binding signal [3]: 1.29 fold enrichment (6-mer frequency, TF over GST control)
- binding signal [4]: 1.29 fold enrichment (6-mer frequency, TF over GST control)
- binding signal [5]: 1.3 fold enrichment (6-mer frequency, TF over GST control)
- binding signal [6]: 1.23 fold enrichment (6-mer frequency, TF over GST control)
- binding signal [7]: 1.4 fold enrichment (6-mer frequency, TF over GST control)
- binding signal [8]: 1.34 fold enrichment (6-mer frequency, TF over GST control)
- binding signal [9]: 1.35 fold enrichment (6-mer frequency, TF over GST control)
- binding signal [10]: 1.36 fold enrichment (6-mer frequency, TF over GST control)
- binding signal [11]: 1.31 fold enrichment (6-mer frequency, TF over GST control)
- binding signal [12]: 1.05 fold enrichment (6-mer frequency, TF over GST control)
- binding signal [13]: 1.37 fold enrichment (6-mer frequency, TF over GST control)
- binding signal [14]: 1.31 fold enrichment (6-mer frequency, TF over GST control)
- binding signal [15]: 1.24 fold enrichment (6-mer frequency, TF over GST control)
- binding signal [16]: 1.36 fold enrichment (6-mer frequency, TF over GST control)
- binding signal [17]: 1.17 fold enrichment (6-mer frequency, TF over GST control)
- binding signal [18]: 1.05 fold enrichment (6-mer frequency, TF over GST control)
- binding signal [19]: 1.37 fold enrichment (6-mer frequency, TF over GST control)
